Test results as given in PubChem BioAssay (NCI).
Compounds without any hit were thinned out: in the full panel of roughly 79,000, 15% have a hit. A number with no mark means an inactive call. The source made the active and inactive calls. No stated cut-off is given here; in the data, active means growth inhibition above about 70%; inactive means the rest.

Columns and labels:
[1] = NCI Yeast Anticancer Drug Screen. Data for the rad50 strain (AID 155);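 further: 0% = growth of vehicle-only cultures of the same strain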; details: S. cerevisiae rad50 strain growth inhibition, active compounds read high
How it was run: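 Vehicle-treated cultures provide the reference for the growth inhibition reported for compound-exposed, repair-deficient yeast.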

[2] = NCI Yeast Anticancer Drug Screen. Data for the mec2-1 strain (AID 157); details: S. cerevisiae mec2-1 strain, active compounds read high
How it was run: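 Compounds were applied to mec2-1 yeast cells. Their growth was then compared with that of vehicle-treated cultures to give growth inhibition.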

[3] = NCI Yeast Anticancer Drug Screen. Data for the sgs1 mgt1 strain (AID 161);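 further: 0% = growth of cultures given vehicle only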; details: S. cerevisiae sgs1 mgt1 strain, active compounds read high
How it was run: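 Compounds are added to genetically altered yeast, and growth is compared with cultures given vehicle alone to give percent inhibition.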

[4] = NCI Yeast Anticancer Drug Screen. Data for the cln2 rad14 strain (AID 165);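 further: 0% = growth equal to vehicle treated cultures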; details: S. cerevisiae cln2 rad14 strain, active compounds read high
How it was run: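 Strain: cln2 rad14 yeast, altered in cell cycle control and DNA damage repair. Read-out: growth inhibition vs vehicle.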

[5] = NCI Yeast Anticancer Drug Screen. Data for the bub3 strain (AID 167); details: S. cerevisiae bub3 mutant strain, active compounds read high
How it was run: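 Mutant yeast screening strain plus compound; vehicle-treated cultures serve as the 0% inhibition reference.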

[6] = NCI Yeast Anticancer Drug Screen. Data for the mlh1 rad18 strain (AID 175); details: S. cerevisiae mlh1 rad18 strain growth inhibition, active compounds read high
How it was run: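 A repair-deficient yeast strain is exposed to test compound, and growth is scored relative to vehicle-treated controls.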

[7] = at 5.0 µM (retest, dose inferred, filed as 0.5)
[8] = at 50.0 µM (retest, dose inferred, filed as 5.0)

Structure (SMILES) | growth inhibition [1, 7] [%] | growth inhibition [1, 8] | growth inhibition ([1]; at 50.0 µM) | growth inhibition [2, 7] [%] | growth inhibition [2, 8] [%] | growth inhibition ([2]; at 50.0 µM) | growth inhibition [3, 7] [%] | growth inhibition [3, 8] | growth inhibition ([3]; at 50.0 µM) | growth inhibition [4, 7] [%] | growth inhibition [4, 8] | growth inhibition ([4]; at 50.0 µM) | growth inhibition [5, 7] [%] | growth inhibition [5, 8] | growth inhibition ([5]; at 50.0 µM) | growth inhibition [6, 7] | growth inhibition [6, 8] | growth inhibition ([6]; at 50.0 µM)
O=C1/C(=C/c2cccc(Br)c2)CCc2ccccc21 | 1 | 26% | 66.3% | 8 | 49 | 18.4% | 13 | 58% | 61.4% | -5 | 16% | 22.4% | 44 | 82% (active) | 74.6% (active) | 13% | 64% | 65.8%
C=CCOc1ccccc1C(OCC)OCC | 8 | 74% (active) | 46.5% | 7 | 35 | 23.3% | 8 | 76% (active) | 52.6% | 11 | 32% | 7.75% | 7 | 81% (active) | 30.2% | 0% | 87% (active) | 43.8%
O=c1[nH]c2ccccc2c(O)c1/C=N/C(=S)NCCc1ccccc1 | 26 | 28% | -41.5% | 25 | 22 | -21.8% | 28 | 29% | 5.4% | 21 | 11% | 9.6% | 30 | 20% | 4.65% | 28% | 22% | 7.5%
COc1cccc2c1C(=O)c1c(O)c3c(c(O)c1C2=O)C[C@@](O)(/C(C)=N\NC=O)C[C@@H]3OC1CC(N)C(O)C(C)O1 (stereo partly specified) | -3 | 86% (active) | 75% (active) | -1 | 45 | 49.5% | -4 | 38% | 72.7% (active) | 8 | 51% | 39.9% | 17 | 84% (active) | 76.5% (active) | 4% | 90% (active) | 76% (active)
COC1CC(C)(NC(C)=O)C2OC(c3ccccc3)OCC2O1 (stereo unspecified) | -5 | -16% | 81.8% (active) | -11 | -15 | 81.2% (active) | -7 | -24% | 71.9% (active) | -40 | 10% | 75.5% (active) | -21 | -8% | 82.7% (active) | -1% | -3% | 70.4% (active)
Cn1c(=S)c2[nH]c(SC3CCCCC3)nc2n(C)c1=O | 46 | 68% | 94.8% (active) | 42 | 61 | 99.5% (active) | 41 | -20% | 99.2% (active) | 27 | 34% | 52.5% | 52 | 63% | 98.2% (active) | 23% | 62% | 98.8% (active)
OC(CN1CCC(c2ccccc2)CC1)c1ccc(Br)cc1 (stereo unspecified) | 57 | 74% (active) | 87.7% (active) | 32 | 53 | 61.2% | 66 | 64% | 83.2% (active) | 64 | 77% (active) | 76.8% (active) | 58 | 93% (active) | 82.7% (active) | 80% (active) | 91% (active) | 80.5% (active)
